Reference: the supplement of paper PMC8975748
Where a name gives a salt, the structure may show the parent alone.

system: Saccharomyces cerevisiae BY4741 SeMeCo community; experiment: z-score of subpopulation abundance vs DMSO median, subpopulation auxotrophic for UM; higher = larger share of this subpopulation than in DMSO controls; conditions: 10 µM; 24 h; SM minimal medium; subpopulation (auxotrophy): UM
Protocol: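 Fluorescent four-plasmid SeMeCo (self-establishing metabolically cooperating S. cerevisiae BY4741 community; plasmids pH-mRuby2, pL-mWasabi, pU-eCFP, pM-TagRFP657) was grown 24 h in minimal SM medium with each Selleck FDA-approved drug at 10 µM in 384-well plates. Cells were fixed and imaged by high-content confocal microscopy. For each auxotrophic subpopulation (and the prototroph), a z-score gives the deviation from the DMSO vehicle-control population median.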

Going from `CNS(=O)(=O)CCc1ccc2[nH]cc(C3CCN(C)CC3)c2c1` [Naratriptan HCl] to `COc1ccccc1N1CCN(CCCNc2cc(=O)n(C)c(=O)n2C)CC1` [Urapidil HCl], the “z-score of subpopulation abundance” value falls from 0.23 to 0.

Going from `CN1CC(=O)N2[C@H](c3ccc4c(c3)OCO4)c3[nH]c4ccccc4c3C[C@@H]2C1=O` [Tadalafil] to `Fc1ccc([C@@H]2CCNC[C@H]2COc2ccc3c(c2)OCO3)cc1` [Paroxetine mesylate], the “z-score of subpopulation abundance” value rises from -0.26 to 0.67.

Compared with `CCOC(=O)c1ccc(O)cc1` [Ethylparaben], `Nc1ccc(S(N)(=O)=O)cc1` [Sulfanilamide] is lower in “z-score of subpopulation abundance” value: 1.66 for the first, 0.11 for the second.

Compared with `Nc1ccc(S(=O)(=O)Nc2ncccn2)cc1` [Sodium sulfadiazine], `Cc1cc(C)nc(NS(=O)(=O)c2ccc(N)cc2)n1` [Sulfamethazine] is lower in “z-score of subpopulation abundance” value: -0.13 for the first, -0.43 for the second.

Going from `COc1cc(NS(=O)(=O)c2ccc(N)cc2)nc(OC)n1` [SulfadiMethoxine sodium] to `Cc1onc(-c2ccccc2)c1-c1ccc(S(N)(=O)=O)cc1` [Valdecoxib], the “z-score of subpopulation abundance” value falls from -0.12 to -0.64.

Compared with `CN(C)CCN1C(=O)c2cccc3cc(N)cc(c23)C1=O` [Amonafide], `Cc1ccc(Nc2c(F)cccc2Cl)c(CC(=O)O)c1` [Lumiracoxib] is lower in “z-score of subpopulation abundance” value: -0.24 for the first, -0.4 for the second.

Going from `C=C[C@H]1CN2CC[C@H]1C[C@@H]2[C@@H](O)c1ccnc2ccc(OC)cc12` [Quinidine sulfate] to `C#C[C@]1(O)CC[C@H]2[C@@H]3CCc4cc(OC)ccc4[C@H]3CC[C@@]21C` [Mestranol], the “z-score of subpopulation abundance” value falls from 0.08 to -0.68.

Compared with `Clc1ccccc1C(c1ccccc1)(c1ccccc1)n1ccnc1` [Clotrimazole], `CC(C)(C)CC(C)(C)c1ccc(OCCOCC[N+](C)(C)Cc2ccccc2)cc1` [Benzethonium Chloride] is lower in “z-score of subpopulation abundance” value: 18.8 for the first, -0.2 for the second.

Going from `CCCCCOc1ccc(-c2ccc(-c3ccc(C(=O)N[C@H]4C[C@@H](O)[C@@H](O)NC(=O)[C@@H]5[C@@H](O)[C@@H](C)CN5C(=O)[C@H]([C@@H](C)O)NC(=O)[C@H]([C@H](O)[C@@H](O)c5ccc(O)cc5)NC(=O)[C@@H]5C[C@@H](O)CN5C(=O)[C@H]([C@@H](C)O)NC4=O)cc3)cc2)cc1` to `O=c1c(-c2ccc(O)cc2)coc2c([C@@H]3O[C@H](CO)[C@@H](O)[C@H](O)[C@H]3O)c(O)ccc12` [Puerarin], the “z-score of subpopulation abundance” value falls from 1.54 to 0.39.

Compared with `OC1(c2ccc(Cl)c(C(F)(F)F)c2)CCN(CCCC(c2ccc(F)cc2)c2ccc(F)cc2)CC1` [Penfluridol], `OCCN1CCN(CCCN2c3ccccc3Sc3ccc(C(F)(F)F)cc32)CC1` [Fluphenazine dihydrochloride] is lower in “z-score of subpopulation abundance” value: 2.69 for the first, -1.12 for the second.

Compared with `CO[C@@]1(NC(=O)Cc2cccs2)C(=O)N2C(C(=O)O)=C(COC(N)=O)CS[C@@H]21` [Cefoxitin sodium], `CO/N=C(\C(=O)N[C@@H]1C(=O)N2C(C(=O)O)=C(COC(N)=O)CS[C@H]12)c1ccco1` [Cefuroxime sodium] is higher in “z-score of subpopulation abundance” value: -0.63 for the first, 0.13 for the second.

First: N/C(=N\N=C\c1ccc(Cl)cc1)N/N=C/c1ccc(Cl)cc1 [Robenidine Hydrochoride]
Second: NC(=O)N/N=C/c1ccc([N+](=O)[O-])o1 [Nitrofural]
The “z-score of subpopulation abundance” value of the first is higher: 6.84 for the first, 0.54 for the second.

Going from `OCCN1CCN(CCCN2c3ccccc3Sc3ccc(Cl)cc32)CC1` [Perphenazine] to `Cc1nccn1CC1CCc2c(c3ccccc3n2C)C1=O` (stereo not given) [Ondansetron Hydrochloride Dihydrate], the “z-score of subpopulation abundance” value rises from 0.06 to 0.75.

First: CCOc1cc(N)c(Cl)cc1C(=O)NCC1CN(Cc2ccc(F)cc2)CCO1 (stereo not given) [Mosapride]
Second: COCCCN1CCC(NC(=O)c2cc(Cl)c(N)c3c2OCC3)CC1 [Prucalopride]
The “z-score of subpopulation abundance” value of the first is lower: -0.47 for the first, 0.57 for the second.

Compared with `O=C(O)c1cc(=O)c2c(OCC(O)COc3cccc4oc(C(=O)O)cc(=O)c34)cccc2o1` [Disodium Cromoglycate], `Cc1c(Nc2ncccc2C(=O)O)cccc1C(F)(F)F` [Flunixin Meglumin] is higher in “z-score of subpopulation abundance” value: -0.22 for the first, 0.51 for the second.

First: C[C@]12CC[C@@H]3c4ccc(O)cc4C[C@@H](CCCCCCCCC[S+]([O-])CCCC(F)(F)C(F)(F)F)[C@H]3[C@@H]1CC[C@@H]2O (stereo not given in full) [Fulvestrant]
Second: OC(c1cc(C(F)(F)F)nc2c(C(F)(F)F)cccc12)C1CCCCN1 (stereo not given) [Mefloquine HCl]
The “z-score of subpopulation abundance” value of the first is lower: 0.53 for the first, 0.92 for the second.

Going from `C#C[C@]1(O)CC[C@H]2[C@@H]3CCC4=CC(=O)CC[C@@H]4[C@H]3C(=C)C[C@@]21CC` [Etonogestrel] to `CC(=O)OCC(CCn1cnc2cnc(N)nc21)COC(C)=O` [Famciclovir], the “z-score of subpopulation abundance” value falls from 0.08 to -0.68.

Going from `CCS(=O)(=O)CCn1c([N+](=O)[O-])cnc1C` [Tinidazole] to `Cn1c(=O)c2c(ncn2CC(O)CO)n(C)c1=O` (stereo not given) [Dyphylline], the “z-score of subpopulation abundance” value falls from -0.43 to -0.61.

Compared with `CC1=Nc2ccc(Cl)cc2S(=O)(=O)N1` [Diazoxide], `COc1ccc(CCN(C)CCCC(C#N)(c2ccc(OC)c(OC)c2)C(C)C)cc1OC` (stereo not given) [Verapamil HCl] is higher in “z-score of subpopulation abundance” value: -0.03 for the first, 0.03 for the second.

Compared with `Nc1nc(/C(=C/CC(=O)O)C(=O)N[C@@H]2C(=O)N3C(C(=O)O)=CCS[C@H]23)cs1` [Ceftibuten dihydrate], `CCCCCCCCCCCCCCCC[N+](C)(C)C` [Cetrimonium Bromide (CTAB)] is higher in “z-score of subpopulation abundance” value: -0.49 for the first, 12.1 for the second.
